Results as given in the supplement of paper PMC12632987.

Target: UCHL1, P09936
Test: median log2 fold change of GCK-ALFA target abundance (FLAG IP / Myc IP barcode read proportion) (log2 ratio); each designed protein is fused to an ALFA-tag nanobody in HEK293 cells to bring the named protein to FLAG-tagged glucokinase (GCK); Myc marks an untargeted standard; higher = target protein stabilised (more abundant)
Settings: target protein: 3xFLAG-MCP-GCK-ALFA reporter; HEK293 landing pad (RPLP)
Outline: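 The readout is target abundance, the per-binder median log2 ratio of FLAG to Myc barcode read proportions. It came from HEK293 landing-pad cells carrying a recombined ALFA-nanobody-fused binder library, induced with 2 μg mL^−1 doxycycline and transfected with a plasmid for a FLAG-tagged target and a Myc-tagged standard. After 48 h, lysates were immunoprecipitated with anti-FLAG and anti-Myc, and circular RNA barcodes were reverse transcribed, amplified and sequenced. Each barcode needed a proportion of at least 10^−7 in both replicates and each binder at least 3 barcodes per replicate, a pseudocount of 10^−6 was added, and the replicates were pooled.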

Sequence of UCHL1, P09936 (P09936 whole entry, looked up, the tested form may be a part): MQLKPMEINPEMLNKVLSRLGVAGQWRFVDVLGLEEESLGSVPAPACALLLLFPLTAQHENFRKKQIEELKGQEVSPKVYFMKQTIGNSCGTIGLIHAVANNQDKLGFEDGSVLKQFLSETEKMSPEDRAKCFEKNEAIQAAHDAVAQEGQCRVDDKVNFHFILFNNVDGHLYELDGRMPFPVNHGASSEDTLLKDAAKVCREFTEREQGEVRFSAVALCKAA

Binder	median log2 fold change
uchl1_89_7582 (protein) EEERLARAREHLRRVLAKTRAALDRLIARLGEPDPELVAAHEELLAAAEAAIADPERAEEYLAKAEEAAVRLVELAPPERRASFRLAVGRLINTLLGYAA	-0.405
uchl1_89_7574 (protein) DPRLDPATAARLRAIAERTEAALRRILTKAGVPQATIDAFLALVRAAADTTIADRAAAPAQLAALEAALRALTARVDPATAANVRLAMGPLLRLLEGVAQ	-0.0395
uchl1_2_7566 (protein) ETVFVGVKVTLTSYDEKTGKTYKSTRTLIFTESSIDAAVEEIRELALSFREQVGVPVKVEIHIVSTREEVLERLKEKLEEMAEELKEEGIEVEISGEVVK	-0.335
uchl1_89_7581 (protein) EAARLERAKAKLRAVLAATRAALDRLIARLGEPDPALVAARDALFAAAEAAIADPARAAEYLARAEAAARRLVELAPPERRASFRLAAGRLVNTLLGFAA	-0.302
uchl1_2_7558 (protein) KSEFVGVKVTITAEDPETGKVYVAKRTFIGLASDIEKLVEEVKKLVLEFKADKKVPVKVKIEAVVSSEETAERLKKELEKMKKELAKEGIEVEITVKVVK	-0.285
uchl1_2_7555 (protein) ASQFVGVLVTITAKDEKTGKTYVSRRTLIGTAESIEKMVEEIKELVLRFKDITKAPVEVKIEVYVSTEETAERMEKELEKLKEELEKKGVKVEIEVHVVE	-0.856
uchl1_2_7560 (protein) KTQFVGVRVDITSLNPETGEVFRARRTLIGTEDSLEAMLEEVRRLVLDFKEQYGGETRVEIRITVSTEETGERAKRLAEELKEELEKEGIEVEVEVEVAK	0.0724
uchl1_2_7563 (protein) ETVFVGVLVTLTAENAETGETFRSRRTYIFTESAIDALVAEIERDALAFREQTGVPVTVDIHIVSTDEAVVRRLEAALRAMAERLAAHGITVNISSTVVR	-0.142
uchl1_2_7567 (protein) KPVFIGVKLTLTSKDEKTGKTYKSTHTLIFTESAIDKLVEEIERLALEFQKATGVPVTANIEVYSTDKEVLEKLMKKLKEMAKRLAKEGIKVNIEGKLVE	-0.668
uchl1_89_7576 (protein) AEARAQAARARLRAVLAATRAEVERLLARLGEVDPALRAAFDAFFAAAEAAIADPSTAAAALAAAEAAARRLVELAPPEYRASFRLATGRLLNLLRGYAA	-0.0383
uchl1_89_7578 (protein) EAARLAAARARLRRVLAATRAEVERLLARLGEVPPELRAAFDAFFAAAEAAIADPSTAAEALAAAEAAARRLVELAPPEYRASFRLATGRLLNALRGYAA	0.184
uchl1_2_7564 (protein) KTIFIGVLVELIAEDEETGKVYRSRHTYIFTESAIDALVEQIKEDALAFKEQTGVPVRVRIHIVSTNEEVVKKLKEKLEEMAEELKKEGIEVEISYTVVK	-0.635
uchl1_2_7569 (protein) KTVFVGVKVTLEAYDEKTGKRYRSRHTLIFTEDSIEALAKEIKELALDFQKDVGVPVTVNIEVYSTDEAVVKKTMAVLEKMAKELAKEGIKVNITGTVVK	-1.14
uchl1_2_7572 (protein) KTVFVGVKVTLTAYDEKTGKTYKSTRTLIFTESALEAAAKEIEELALNFQDAVGVPVKVDVHVVSTDEEVLKRLKELLEKMAKKLAKKGIEVNISGEVVK	-0.571
uchl1_2_7565 (protein) ETIFIGVLVTLTSRDEATGKVYRSRRTLIFTESAIDALVEEIKEDALAFKAQTGVPVTVNIHIVSTNEEVVEKLKKKLEEMAKELAKEGITVNISYTVVK	-0.661
uchl1_2_7568 (protein) KTVFVGVKVTLTSENKETGKTYKSTHTLIFTESAIEKLVEEIERLALEFKDATGVPVKVDIEVYSTDEEVLKKLMKELKKMAERLKKEGIEVNITGTLVK	-0.4

Binder	median log2 fold change
uchl1_89_7577 (protein) EEERLEAARERLRRILARTRAEVERLLARLGEVPPELRAALDAFFAAAEAAIADPSTAEAALAEAEAAARRLVELAPPEYRASFRLALGRLVNALLGYAA	0.111
uchl1_2_7570 (protein) KTVFVGVLVTLTSKDAKTGKTYKSRRTYIFTESSIEALAKEIKEDALAFQKDVGVPVTVDIKIYSTKEEVVKKTKAVLEKMAEELAKEGIKVNITGTVVK	-0.683
uchl1_2_7571 (protein) ETVFVGVLVTLRARDAETGKEYRSRRTFIFTEDSIEALAEEIRELALAFQADVGVPVTVDIHIYSTKKEVVEKTKKVLEEMAKELAKEGITVNITGTVVK	-0.528
uchl1_2_7573 (protein) KTVFVGIKVTLEAYDEKTGKTYRSTRTLIFTEEALEKAAEEVKELALNFKDAVGVPVTVNVHIVSTDEEVLERLKKLLEEMAKELAKEGITVNISGEVVK	-0.366
uchl1_2_7554 (protein) ETKFVGVLVEIESVNPETGKEYKSRRTLIGTASAIEKLAEEVLELVRTFKEKTKAPVKVKVTVYVSDEETAKKAEKEFKKLEEELKKEGVEVEVEVIVVK	-0.73
uchl1_89_7580 (protein) EEERLRRARERLRRVLEATRAEVERLIARLGEPDPALVAAAEELFAAAEAALEDPERAAEYLARAEAAARRLVELAPPERRASFRLAVGRLVNTLLGYAA	0.043
uchl1_89_7586 (protein) EEERLAAARARLRRILAATRAELERLIASLGVRDPALEAALAAFFAHARRAIEDPATAEEALAAAEAAARELLALAPPEKRADFRLATGRLLNALLGYRA	0.158
uchl1_89_7575 (protein) EAARREAARARLRRILAATEARVAALLARLGEVPPELAAARDAFFAAARAAIDDPATAAAALAAAEAAARRLVELAPPEYRASFRLATGRLLNALRGWAA	0.127
uchl1_2_7557 (protein) KSEFVGVLVTITARDEETGEVKVARRTFIGLAEDIEKLVEEIKKLVLEFKAQYNVPVEVDIKAVVSSEETAEKLKKELEKMKKELEKEGITVNIEVEVVE	-0.214
uchl1_2_7562 (protein) KPVFIGVLVTLTAEDKETGKTYRSRRTLIFTESAIEALAEEIKELALNFRDTVGVPVKVEIKVFSTDEAVVERTVAILEKMAEELAKEGIEVTITGEVVK	-1.04
uchl1_89_7584 (protein) EEARRAAARERLRRVLAATRERLEALMAKWGVADPEAVAALEELFRHAELAIEDPERAEEALAKAEEAAKRLLALAPEERRADVRMATGRLLNRLLGYVA	-0.114
uchl1_2_7559 (protein) KTKFVGVLVKVEAVDEKTGKVKKARRTFIGTEENIEKLVEEIEKYVLEFQKEHGKDVKVKIHGVVSDEETAEKLKKKLEEMKKRLEKEGIKVEIEVTVAK	-0.255
uchl1_89_7587 (protein) EEARREAARARLERVLAKTRARLEALLARMGAPDPAMVAALDALFDAARTALADPATAEAALAEAEAAARRLVELAPEEVKASVRLATGRLVIALRGYLA	-0.0889
uchl1_89_7583 (protein) EEEREAAARARLRAILAATRAALERLIARWGVRDPEAQAALDALFANAERAIADPSTAAEALAKAEEAARRLLALAPPEKRADVRLATGRLLNALLGYVA	-0.0264
uchl1_2_7556 (protein) KTVFVGVAIDLTSTNPETGEVFRSRRTLIGTASAIEAMAEEVRELILRFREETGGPVEVRILVVSSDEAVARRLVALLEAMAAELAAEGVTVTVTRRVLK	-0.249
uchl1_89_7579 (protein) EEERLARARERLRRVLAATRAELARLEARIGEVSPELAAARDALFAAAEAAIADPALAAAQLEAAEAAARRLVALTPPELRASVRLATGRLLNRLLGYAA	-0.16
